Common to all, as to assay: PBM; 200 nM protein, PBS
Conditions in all cases: dsDNA, one strand shown

Assay [1] addresses HOXB9 (Homo sapiens, UniProt P17482 171-250, T197M).
Assay [2] deals with HOXA7 (Homo sapiens, UniProt P31268 116-202).
Assay [3] has as its target HOXB6 (Homo sapiens, UniProt P17509 132-218, K202E).
Another assay has as its target HOXC10 (Homo sapiens, UniProt Q9NYD6 254-340, K271E).
In assay [4] the target is HOXA2 (Homo sapiens, UniProt O43364 129-215, Y150S).
In assay [5] the target is HOXA7 (Homo sapiens, UniProt P31268 116-202, W177C).
Assay [6] addresses HOXA2 (Homo sapiens, UniProt O43364 129-215).
Assay [7] deals with HOXB6 (Homo sapiens, UniProt P17509 132-218).
Assay [8] deals with HOXA4 (Homo sapiens, UniProt Q00056 201-287, W262R).
Assay [9] addresses HOXA4 (Homo sapiens, UniProt Q00056 201-287).
In another assay the target is T1, VENTX (Homo sapiens, UniProt O95231 78-163).
T1 sequence: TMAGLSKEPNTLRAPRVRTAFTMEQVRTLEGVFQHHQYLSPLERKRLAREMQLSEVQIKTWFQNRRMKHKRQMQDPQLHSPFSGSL

For the next assay, the target named is VAX1 (Homo sapiens, UniProt Q5SQQ9 86-172).
Another assay deals with T2, PAX4 (Homo sapiens, UniProt O43316 9-242, R227W).
T2 sequence: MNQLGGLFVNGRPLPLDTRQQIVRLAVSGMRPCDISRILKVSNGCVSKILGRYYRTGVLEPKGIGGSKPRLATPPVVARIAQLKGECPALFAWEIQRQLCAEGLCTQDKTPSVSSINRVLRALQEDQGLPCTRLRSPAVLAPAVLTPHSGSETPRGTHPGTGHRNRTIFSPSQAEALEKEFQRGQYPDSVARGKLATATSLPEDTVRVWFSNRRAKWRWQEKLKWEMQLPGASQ

Assay [10] has as its target HOXC9 (Homo sapiens, UniProt P31274 178-260, K195R).
Assay [11] has as its target HOXB9 (Homo sapiens, UniProt P17482 171-250).
The target of assay [12] is HOXC9 (Homo sapiens, UniProt P31274 178-260).
The target of assay [13] is HOXC9 (Homo sapiens, UniProt P31274 178-260, R193K).
For assay [14], the target named is HOXB9 (Homo sapiens, UniProt P17482 171-250, R186Q).
Assay [15] addresses HOXC9 (Homo sapiens, UniProt P31274 178-260, R222W).

Experimental findings from publication PMC11006913 are described below.

Chain of HOXB6 (Homo sapiens, UniProt P17509 132-218) (P17509 132-218): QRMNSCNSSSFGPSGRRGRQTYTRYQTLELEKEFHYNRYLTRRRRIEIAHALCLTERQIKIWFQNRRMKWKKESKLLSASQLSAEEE
Chain of HOXA7 (Homo sapiens, UniProt P31268 116-202) (P31268 116-202): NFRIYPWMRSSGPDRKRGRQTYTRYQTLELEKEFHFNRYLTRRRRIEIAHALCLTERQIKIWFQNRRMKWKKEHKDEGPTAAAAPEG
Chain of HOXA4 (Homo sapiens, UniProt Q00056 201-287, W262R) (Q00056 201-287 W262R): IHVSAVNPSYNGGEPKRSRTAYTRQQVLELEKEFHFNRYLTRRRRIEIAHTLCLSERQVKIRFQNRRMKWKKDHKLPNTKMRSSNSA
Chain of HOXA2 (Homo sapiens, UniProt O43364 129-215, Y150S) (O43364 129-215 Y150S): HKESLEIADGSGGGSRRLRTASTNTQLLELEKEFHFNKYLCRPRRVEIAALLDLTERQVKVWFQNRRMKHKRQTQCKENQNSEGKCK
Chain of VAX1 (Q5SQQ9 86-172): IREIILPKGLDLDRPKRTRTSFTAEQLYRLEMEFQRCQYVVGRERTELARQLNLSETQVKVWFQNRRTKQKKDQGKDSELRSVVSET
Chain of HOXA2 (Homo sapiens, UniProt O43364 129-215) (O43364 129-215): as the sequence (O43364 129-215 Y150S) above, with S22Y counted along it
Chain of HOXA4 (Homo sapiens, UniProt Q00056 201-287) (Q00056 201-287): as the sequence (Q00056 201-287 W262R) above, with R62W counted along it
Chain of HOXB6 (Homo sapiens, UniProt P17509 132-218, K202E) (P17509 132-218 K202E): as the sequence (P17509 132-218) above, with K71E counted along it
Chain of HOXA7 (Homo sapiens, UniProt P31268 116-202, W177C) (P31268 116-202 W177C): as the sequence (P31268 116-202) above, with W62C counted along it
Chain of HOXB9 (Homo sapiens, UniProt P17482 171-250, T197M) (P17482 171-250 T197M): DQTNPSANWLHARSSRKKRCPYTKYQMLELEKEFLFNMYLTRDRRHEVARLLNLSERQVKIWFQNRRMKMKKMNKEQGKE
Chain of HOXC10 (Q9NYD6 254-340 K271E): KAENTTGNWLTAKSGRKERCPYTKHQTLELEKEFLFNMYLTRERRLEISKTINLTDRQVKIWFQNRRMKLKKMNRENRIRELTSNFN
Chain of HOXC9 (Homo sapiens, UniProt P31274 178-260, R193K) (P31274 178-260 R193K): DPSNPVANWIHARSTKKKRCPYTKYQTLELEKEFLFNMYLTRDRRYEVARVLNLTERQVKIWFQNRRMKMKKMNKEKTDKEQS
Chain of HOXC9 (Homo sapiens, UniProt P31274 178-260, R222W) (P31274 178-260 R222W): as the sequence (P31274 178-260 R193K) above, with K16R, R45W counted along it
Chain of HOXC9 (Homo sapiens, UniProt P31274 178-260, K195R) (P31274 178-260 K195R): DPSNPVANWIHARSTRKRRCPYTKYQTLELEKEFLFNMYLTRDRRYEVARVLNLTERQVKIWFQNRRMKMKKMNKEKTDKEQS
Chain of HOXB9 (Homo sapiens, UniProt P17482 171-250) (P17482 171-250): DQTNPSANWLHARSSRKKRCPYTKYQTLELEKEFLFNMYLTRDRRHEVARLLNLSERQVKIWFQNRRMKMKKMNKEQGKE
Chain of HOXB9 (Homo sapiens, UniProt P17482 171-250, R186Q) (P17482 171-250 R186Q): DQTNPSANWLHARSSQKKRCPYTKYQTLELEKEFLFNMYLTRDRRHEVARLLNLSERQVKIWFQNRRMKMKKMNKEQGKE
Chain of HOXC9 (Homo sapiens, UniProt P31274 178-260) (P31274 178-260): as the sequence (P31274 178-260 R193K) above, with K16R counted along it

On to TAATTGCA, for which the binding signal is 10.2 upbm affinity estimate (log intensity, higher = more binding, comparable within an allelic series) with HOXB9 [1]; 11.6 upbm affinity estimate (log intensity, higher = more binding, comparable within an allelic series) with HOXA7 [2]; 10 upbm affinity estimate (log intensity, higher = more binding, comparable within an allelic series) in the assay with HOXB6 [3]; 11.8 upbm affinity estimate (log intensity, higher = more binding, comparable within an allelic series) in the assay with HOXC10; 11 upbm affinity estimate (log intensity, higher = more binding, comparable within an allelic series) with HOXA2 [4]; 8.79 upbm affinity estimate (log intensity, higher = more binding, comparable within an allelic series) in the assay with HOXA7 [5]. The binding signal is 12.3 upbm affinity estimate (log intensity, higher = more binding, comparable within an allelic series) with HOXA2 [6] and 12.1 upbm affinity estimate (log intensity, higher = more binding, comparable within an allelic series) with HOXB6 [7].

As to CAATTATC, the binding signal in the assay with HOXA4 [8] was 10.5 upbm affinity estimate (log intensity, higher = more binding, comparable within an allelic series); with HOXA7 [2], 11.2 upbm affinity estimate (log intensity, higher = more binding, comparable within an allelic series); in the assay with HOXB6 [3] it was 9.98 upbm affinity estimate (log intensity, higher = more binding, comparable within an allelic series); in the assay with HOXA4 [9], 13.6 upbm affinity estimate (log intensity, higher = more binding, comparable within an allelic series); with HOXA2 [4] it was 10.9 upbm affinity estimate (log intensity, higher = more binding, comparable within an allelic series); in the assay with HOXA7 [5], 8.91 upbm affinity estimate (log intensity, higher = more binding, comparable within an allelic series). The binding signal with HOXA2 [6] was 12.1 upbm affinity estimate (log intensity, higher = more binding, comparable within an allelic series); with HOXB6 [7] it was 11.6 upbm affinity estimate (log intensity, higher = more binding, comparable within an allelic series).

In the case of CTAATTAG, the binding signal with HOXA4 [8] was 10.8 upbm affinity estimate (log intensity, higher = more binding, comparable within an allelic series); with VENTX, 13.5 upbm affinity estimate (log intensity, higher = more binding, comparable within an allelic series); in the assay with HOXA7 [2], 11.9 upbm affinity estimate (log intensity, higher = more binding, comparable within an allelic series); in the assay with HOXB6 [3], 10.2 upbm affinity estimate (log intensity, higher = more binding, comparable within an allelic series); with HOXA4 [9] it was 14.2 upbm affinity estimate (log intensity, higher = more binding, comparable within an allelic series); in the assay with VAX1 it was 14.1 upbm affinity estimate (log intensity, higher = more binding, comparable within an allelic series). In addition, the binding signal with PAX4 is 11.7 upbm affinity estimate (log intensity, higher = more binding, comparable within an allelic series); with HOXA2 [4], 10.9 upbm affinity estimate (log intensity, higher = more binding, comparable within an allelic series); with HOXA7 [5], 8.87 upbm affinity estimate (log intensity, higher = more binding, comparable within an allelic series); in the assay with HOXA2 [6], 13.4 upbm affinity estimate (log intensity, higher = more binding, comparable within an allelic series); with HOXB6 [7], 12.2 upbm affinity estimate (log intensity, higher = more binding, comparable within an allelic series).

As to ATCAATTA, the binding signal with HOXB9 [1] is 10.1 upbm affinity estimate (log intensity, higher = more binding, comparable within an allelic series); with HOXA4 [8] it was 10.7 upbm affinity estimate (log intensity, higher = more binding, comparable within an allelic series); with HOXC9 [10], 12.5 upbm affinity estimate (log intensity, higher = more binding, comparable within an allelic series); in the assay with VENTX it was 12.7 upbm affinity estimate (log intensity, higher = more binding, comparable within an allelic series); in the assay with HOXA7 [2] it was 11.7 upbm affinity estimate (log intensity, higher = more binding, comparable within an allelic series); with HOXB6 [3], 10.1 upbm affinity estimate (log intensity, higher = more binding, comparable within an allelic series). In addition, the binding signal in the assay with HOXB9 [11] is 11.7 upbm affinity estimate (log intensity, higher = more binding, comparable within an allelic series); with HOXC9 [12], 12.6 upbm affinity estimate (log intensity, higher = more binding, comparable within an allelic series); with HOXC9 [13], 12.6 upbm affinity estimate (log intensity, higher = more binding, comparable within an allelic series); with HOXA4 [9], 14.1 upbm affinity estimate (log intensity, higher = more binding, comparable within an allelic series); with HOXC10, 11.9 upbm affinity estimate (log intensity, higher = more binding, comparable within an allelic series); with VAX1 it was 13.3 upbm affinity estimate (log intensity, higher = more binding, comparable within an allelic series). Further, the binding signal with HOXB9 [14] was 11.5 upbm affinity estimate (log intensity, higher = more binding, comparable within an allelic series); with HOXC9 [15], 11.1 upbm affinity estimate (log intensity, higher = more binding, comparable within an allelic series); in the assay with PAX4, 11 upbm affinity estimate (log intensity, higher = more binding, comparable within an allelic series); with HOXA2 [4], 10.9 upbm affinity estimate (log intensity, higher = more binding, comparable within an allelic series); with HOXA7 [5] it was 8.98 upbm affinity estimate (log intensity, higher = more binding, comparable within an allelic series); with HOXA2 [6], 12.7 upbm affinity estimate (log intensity, higher = more binding, comparable within an allelic series). Moreover, the binding signal with HOXB6 [7] is 12.1 upbm affinity estimate (log intensity, higher = more binding, comparable within an allelic series).

For the sequence CAATTACC, the binding signal with HOXA7 [2] is 11.4 upbm affinity estimate (log intensity, higher = more binding, comparable within an allelic series); in the assay with HOXB6 [3] it was 9.82 upbm affinity estimate (log intensity, higher = more binding, comparable within an allelic series); with VAX1, 12.8 upbm affinity estimate (log intensity, higher = more binding, comparable within an allelic series); with HOXA7 [5], 8.84 upbm affinity estimate (log intensity, higher = more binding, comparable within an allelic series); with HOXB6 [7] it was 11.8 upbm affinity estimate (log intensity, higher = more binding, comparable within an allelic series).
